The results in this text go back to PubChem BioAssay.

Molecules are shown by their SMILES. Calls of active or inactive are those of the source. Unless noted, how the calls were made is not given here.

Test [1] has as its system XIP peptide (Xip251-270) binding. Briefly: XIP fragment 251-270 binding compounds – biochemical, small-molecule microarray, fluorescence 635/667 nm, 0.1 µg/mL protein, primary screen (AID 1182). The note with it: fluorescent protein binding, 635 nm, higher = more signal, called active from +8 up or from −8 down.
A further test has as its system XIP peptide (Xip251-270). The test is described as follows: compounds binding XIP fragment 251-270 – biochemical, small-molecule microarray, fluorescence 635/667 nm, 0.5 µg/mL protein, primary screen (AID 1183). The note with it: fluorescence 635 nm, higher = more signal.
Test [2] can be described thus: blood-stage malaria parasite viability loss – strain 3D7, DAPI fluorescence, 100 nL, primary screen (AID 1184).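 Further: parasites grown inside human red blood cells in medium with human serum.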 The note with it: P. falciparum 3D7 growth, 3 d, higher = more signal.
Test [3] concerns the target Homeobox protein Hox-A13 (Mus musculus) (UniProt Q62424). Briefly: disruptors of Hoxa13 oligonucleotide interaction – biochemical, fluorescence polarization, labeled oligonucleotide, primary screen (AID 1185). The note with it: Hoxa13:DNA binding, 15 min, higher = more signal, called active from +8 up or from −8 down. In general terms: Polarisation of emitted light reports the rotation of a fluorescent probe.

The nature of test [4]: blockers of DNA damage checkpoint Chk1 activation – imaging, HeLa, hydroxyurea, phospho-Chk1 antibody, percent positive cells, primary screen (AID 1186). The note with it: hydroxyurea-induced phospho-Chk1 immunofluorescence imaging, higher = more signal.
Test [5] is described as follows: blockers of DNA damage checkpoint Chk1 activation – imaging, HeLa, hydroxyurea, phospho-Chk1 nuclear intensity, primary screen (AID 1187). The note with it: hydroxyurea-induced phospho-Chk1 immunofluorescence imaging, higher = more signal.

Sequence of Homeobox protein Hox-A13 (Mus musculus) (Q62424 whole entry, looked up): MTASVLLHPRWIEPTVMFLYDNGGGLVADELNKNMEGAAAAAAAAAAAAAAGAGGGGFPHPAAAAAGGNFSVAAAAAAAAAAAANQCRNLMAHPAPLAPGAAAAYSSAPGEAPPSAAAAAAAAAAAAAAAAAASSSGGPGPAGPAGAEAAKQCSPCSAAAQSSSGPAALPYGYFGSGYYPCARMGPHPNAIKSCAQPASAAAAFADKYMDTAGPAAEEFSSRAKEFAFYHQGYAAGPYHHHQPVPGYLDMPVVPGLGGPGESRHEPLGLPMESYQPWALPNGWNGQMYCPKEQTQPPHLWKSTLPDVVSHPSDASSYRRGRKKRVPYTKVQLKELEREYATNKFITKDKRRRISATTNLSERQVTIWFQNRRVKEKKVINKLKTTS

For the compound `C=CCOC(=O)[C@@H]1[C@H]2C(=O)O[C@H](c3ccccc3)[C@H](c3ccccc3)N2[C@H](c2ccc(OCCOC(=O)[C@@H]3C[C@@H]4C(=O)N[C@@H](CCCCN(C)C)C(=O)N4[C@@H]3c3ccc(O)cc3)cc2)[C@@]12C(=O)Nc1ccc(I)cc12`, the values for the composite z-score (in test [1]; with XIP peptide (Xip251-270)) were 1.45 (inactive) and 0.783, respectively. Besides, the z-score is -0.369 in test [2], 5.96 (inactive) in test [3], -0.0333 (inactive) in test [4] and 0.121 (inactive) in test [5].

`O=C1c2ccccc2[C@](Cc2ccccc2I)(C(=O)NC2CC2)[C@H](c2ccc(CO)cc2)N1Cc1ccccc1`: the composite z-score in test [1] was 0.534 (inactive); in the test on XIP peptide (Xip251-270), 0.63. Moreover, the z-score in test [2] was -0.35; in test [3], -5.1 (inactive); in test [4], 0.0675 (inactive); in test [5], -0.345 (inactive).

Turning to `COC(=O)[C@@]1(Cc2ccc(OC)cc2)[C@H]2c3cc(C(=O)N4CCCC4)n(Cc4ccc(OC)c(OC)c4)c3C[C@H]2CN1C(=O)c1ccccc1`, the results for the composite z-score (in test [1]; in the test with XIP peptide (Xip251-270)) were 1.27 (inactive) and 0.653, respectively. The z-score in test [2] was -1.65; in test [3], -4.91 (inactive); in test [4], 0.666 (inactive); in test [5] it was 0.699 (inactive).

In the case of `C=CCOC(=O)[C@@H]1[C@H]2C(=O)O[C@H](c3ccccc3)[C@H](c3ccccc3)N2[C@H](c2ccc(OCCOC(=O)[C@@H]3C[C@@H]4C(=O)N[C@@H](CCCC[N+](C)(C)C)C(=O)N4[C@@H]3c3cccc(OCCO)c3)cc2)[C@@]12C(=O)Nc1ccc(I)cc12`, the composite z-score was 1.18 (inactive) in test [1] and 0.786 with XIP peptide (Xip251-270). Moreover, the z-score is 0.0875 in test [2], 6.23 (inactive) in test [3], -0.558 (inactive) in test [4] and 0.16 (inactive) in test [5].

On to `CN(C)CCCNC(=O)[C@@]1(C)c2ccccc2C(=O)N(Cc2cc(F)cc(C(F)(F)F)c2)[C@H]1c1ccc(CO)cc1`, for which the composite z-score in test [1] was -0.55 (inactive); in the test on XIP peptide (Xip251-270) it was -0.114. Moreover, the z-score was -0.809 in test [2], -2.15 (inactive) in test [3], 0.0595 (inactive) in test [4] and 0.121 (inactive) in test [5].

As for `COC(=O)[C@@]1(Cc2ccc(OC)cc2)[C@H]2c3cc(C(=O)N4CCCC4)n(Cc4ccsc4Br)c3C[C@H]2CN1C(=O)c1ccccc1`, the results for the composite z-score (in test [1]; with XIP peptide (Xip251-270)) were -0.0625 (inactive) and 0.75, respectively. The z-score in test [2] was -1.59; in test [3] it was -5.51 (inactive); in test [4] it was -0.592 (inactive); in test [5], -1.13 (inactive).

`CCCC[C@H]1OB(O)C[C@H]2C1=C(COc1ccccc1)C[C@H]1C(=O)N(C)C(=O)[C@H]12`: the composite z-score is -0.146 (inactive) in test [1] and -0.544 with XIP peptide (Xip251-270). The z-score is 1.68 in test [2], -4.62 (inactive) in test [3], -0.267 (inactive) in test [4] and 0.201 (inactive) in test [5].

As for `O=C1OCCC/C=C\[C@H]2OC34C=CCN(c5ccc6ccccc6c5)C(=O)[C@H]3N(CCCCCCO)C(=O)[C@@H]4C12` (stereo not given in full), the composite z-score in test [1] was 0.346 (inactive); with XIP peptide (Xip251-270), 0.0339. The z-score in test [2] was -0.577; in test [3] it was -5.08 (inactive); in test [4], -0.833 (inactive); in test [5], -0.428 (inactive).

As for `O=C1C2C=CC(C(O)C(c3ccccc3)c3ccccc3)N(n3cnnc3)C2C(=O)N1Cc1ccccc1` (stereo not given), the figures for the composite z-score (in test [1]; in the test on XIP peptide (Xip251-270)) were 0.23 (inactive) and 0.664, respectively. Further, the z-score in test [2] is -0.528; in test [3], -3.79 (inactive); in test [4], 0.414 (inactive); in test [5], -0.402 (inactive).

Regarding `CC(C)[C@@H](CO)NC(=O)[C@H]1[C@@H](c2ccccc2)N(c2ccccc2)O[C@@H]1C`, the composite z-score in test [1] is -0.795 (inactive); in the test on XIP peptide (Xip251-270), -0.248. Further, the z-score was 0.484 in test [2], -1.23 (inactive) in test [3], -0.0482 (inactive) in test [4] and 0.564 (inactive) in test [5].

`COc1ccc(CCN2C(=O)[C@@]3(Cc4ccccc42)c2ccccc2C(=O)N(Cc2ccccc2C(F)(F)F)[C@H]3c2ccc(CO)cc2)cc1`: the figures for the composite z-score (in test [1]; in the test on XIP peptide (Xip251-270)) were -0.223 (inactive) and 0.146, respectively. In addition, the z-score in test [2] was -1.18; in test [3] it was 0.869 (inactive); in test [4], -0.389 (inactive); in test [5], -0.826 (inactive).

As to `C=CCOC(=O)[C@H]1[C@@H]2C(=O)O[C@@H](c3ccccc3)[C@@H](c3ccccc3)N2[C@@H](c2ccc(OCCOC(=O)[C@H]3C[C@H]4C(=O)N5CCC[C@H]5C(=O)N4[C@H]3c3ccc(O)cc3)cc2)[C@]12C(=O)Nc1ccc(I)cc12`, the composite z-score was 2.85 (inactive) in test [1] and 0.84 with XIP peptide (Xip251-270). In addition, the z-score in test [2] was -1.28; in test [3], 0.622 (inactive); in test [4], -0.187 (inactive); in test [5], 0.366 (inactive).

`COc1cc(CO)cc(I)c1O[C@H]1C=C(C(=O)NCCO)C[C@@H](N(CCN2CCOCC2)C(=O)C2CCOC2)[C@@H]1O` (stereo not given in full): the figures for the composite z-score (in test [1]; with XIP peptide (Xip251-270)) were 0.384 (inactive) and 0.551, respectively. In addition, the z-score is 0.199 in test [2], -7.57 (inactive) in test [3], -0.182 (inactive) in test [4] and 0.246 (inactive) in test [5].

For `COCCOC(=O)N1C(=O)[C@@]2(c3cc(C#CCCO)ccc31)[C@H](C(=O)Nc1nc3ccccc3s1)[C@H]1C(=O)O[C@H](c3ccccc3)[C@H](c3ccccc3)N1[C@@H]2c1ccc(OCCO)cc1`, the composite z-score in test [1] is 0.886 (inactive); in the test with XIP peptide (Xip251-270), 0.744. The z-score is -1.12 in test [2], 0.518 (inactive) in test [3], -0.502 (inactive) in test [4] and -0.558 (inactive) in test [5].

Regarding `[N-]=[N+]=Nc1ccccc1C[C@]1(C(N)=O)N=C(c2ccc(OCCCO)cc2)O[C@H]1c1ccccc1`, the composite z-score in test [1] is -0.254 (inactive); in the test on XIP peptide (Xip251-270) it was 0.537. The z-score in test [2] was -0.98; in test [3] it was -7.09 (inactive); in test [4] it was 0.0195 (inactive); in test [5], -0.54 (inactive).
